The campaign covered roughly 310,000 compounds. About 14,000 (4.5%) showed an effect of 50% or more. The effect is printed as a negative number. The sample holds strong results, similar compounds and a random draw of the others, so the mix is not that of the screen.
target: human ether-à-go-go-related gene (hERG) potassium channel (human, UniProt Q12809); assay: primary screen, population patch clamp on CHO cells stably expressing hERG; higher = less effect of the substance
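Note: peak tail current of the secondary pulse compared with the same well before compound.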

Chain of human ether-à-go-go-related gene (hERG) potassium channel (Q12809 whole entry, looked up): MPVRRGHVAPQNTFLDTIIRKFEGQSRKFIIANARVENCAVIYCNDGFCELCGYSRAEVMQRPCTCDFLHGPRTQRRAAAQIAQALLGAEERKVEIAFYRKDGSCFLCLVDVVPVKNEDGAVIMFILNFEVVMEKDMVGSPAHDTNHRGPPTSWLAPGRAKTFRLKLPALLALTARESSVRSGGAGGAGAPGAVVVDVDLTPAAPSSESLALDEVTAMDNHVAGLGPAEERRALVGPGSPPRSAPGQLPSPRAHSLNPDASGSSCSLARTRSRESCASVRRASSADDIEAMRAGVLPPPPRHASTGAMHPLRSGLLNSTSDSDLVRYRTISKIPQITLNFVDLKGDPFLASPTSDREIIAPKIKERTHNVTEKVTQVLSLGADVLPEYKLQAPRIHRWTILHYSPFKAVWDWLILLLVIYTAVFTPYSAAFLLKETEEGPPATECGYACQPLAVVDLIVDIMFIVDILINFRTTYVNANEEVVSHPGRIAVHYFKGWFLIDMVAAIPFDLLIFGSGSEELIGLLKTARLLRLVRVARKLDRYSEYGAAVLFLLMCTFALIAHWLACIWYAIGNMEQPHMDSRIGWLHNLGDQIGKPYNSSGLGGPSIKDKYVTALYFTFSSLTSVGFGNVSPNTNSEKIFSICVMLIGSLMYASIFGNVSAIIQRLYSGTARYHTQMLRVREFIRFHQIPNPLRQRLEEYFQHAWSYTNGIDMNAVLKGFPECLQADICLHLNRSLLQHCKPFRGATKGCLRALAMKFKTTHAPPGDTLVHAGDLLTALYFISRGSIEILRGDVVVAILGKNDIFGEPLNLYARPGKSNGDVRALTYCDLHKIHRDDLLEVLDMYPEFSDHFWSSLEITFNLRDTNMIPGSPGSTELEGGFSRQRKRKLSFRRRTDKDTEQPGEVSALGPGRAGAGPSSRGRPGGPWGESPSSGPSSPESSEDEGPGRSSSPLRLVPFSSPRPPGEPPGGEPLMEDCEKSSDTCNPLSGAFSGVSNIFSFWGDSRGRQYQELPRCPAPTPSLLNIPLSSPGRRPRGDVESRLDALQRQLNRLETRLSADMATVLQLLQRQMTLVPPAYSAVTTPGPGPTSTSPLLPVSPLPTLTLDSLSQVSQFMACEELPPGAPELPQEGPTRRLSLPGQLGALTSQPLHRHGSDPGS

Row | Compound | hERG current change (%, negative = inhibition) at 10uM
1 | CC(C)C1OC2(C)OC(=N)C1(C#N)C(C#N)(C#N)C2c1ccccc1 (centres unmarked) | 2.05%
2 | O=C(CNCC1CCCCC1)Nc1ccc(N2CCCCC2)cc1.O=C(O)C(=O)O | -17.3%
3 | CCN1CCN(c2cc(C)c3cc(NC(=O)c4cccc(OC)c4)ccc3n2)CC1 | -50.9%
4 | COc1ccc(NC(=S)N2CCC(Cc3ccccc3)CC2)cc1OC | -45.3%
5 | CCOC(=O)C1CCN(C(=O)c2sc3nc(-c4ccccc4)cn3c2C)CC1 | -41%
6 | CC(C)C[C@@H](CO)N1CCN(CCc2ccccc2)CCC1=O | -23%
7 | O=C(c1ccco1)N1CCN(c2cc(C(F)(F)F)nc3ncnn23)CC1 | -16.7%
8 | Cc1cc(C)c(Nc2cc(S(=O)(=O)[O-])c(N)c3c2C(=O)c2ccccc2C3=O)c(C)c1.[Na+] | 12%
9 | CCn1c(NC2CCCCC2)nc2ccccc21 | -15%
10 | Cc1c(NC(=O)CCC2CCCCC2)cc(C(=O)N2CCOCC2)cc1[N+](=O)[O-] | -10.2%
11 | CCN(CC)S(=O)(=O)c1ccc(S(=O)(=O)N2CCN(C(=O)c3ccco3)CC2)cc1 | 4.56%
12 | O=c1c[n+]([O-])c2ccccc2n1OCc1ccccn1 | 18.9%
13 | COc1cccc(-n2c(C)nn(CCOc3ccccc3)c2=O)c1 | 8.58%
14 | C[C@H](NS(=O)(=O)c1ccc2c(c1)OCCCO2)C(=O)N1CCN(Cc2ccc(C#N)cc2)CC1 | -61.1%
15 | CC(=O)c1c(O)cc(C)oc1=O | 25.5%
16 | Cc1ccc(S(=O)(=O)Nc2ccc(-c3ccc4nncn4n3)cc2)cc1 | -9.23%
17 | CCOC(=O)c1ccc(NC(=O)c2cn(CCC#N)nc2-c2ccc3c(c2)OCCO3)cc1 | -4.59%
18 | CC1Cc2ccccc2N1S(=O)(=O)c1cccc(C(=O)NCCCn2ccnc2)c1 (centres unmarked) | -50.1%
19 | CCn1c(CCn2ccnc2C)n[nH]c1=S | -1.48%
20 | COCCNC(=O)c1cc(-c2ccccc2)nn1CC1CC(c2cccc([N+](=O)[O-])c2)=NO1 (centres unmarked) | -50.6%
21 | Cc1ccc(-n2c(SCC(=O)Nc3cc(S(=O)(=O)N4CCOCC4)ccc3Cl)nc3ccccc3c2=O)cc1 | 2.71%
22 | O=C(O)/C=C/c1cccc(NC(=O)c2ccccc2)c1 | 9.14%

Row | Compound | hERG current change (%, negative = inhibition) at 10uM
23 | CC(C)(C)OC(=O)NCCCCCNC(=O)c1[nH]cnc1C(=O)Nc1ccccc1 | -53.2%
24 | Cl.O=[N+]([O-])c1ccc(N2CCN(Cc3ccccc3)CC2)nc1 | -59%
25 | Cc1cc(OC(C)C(=O)N(Cc2ccco2)C2CCS(=O)(=O)C2)cc(C)c1Cl (centres unmarked) | -1.99%
26 | NC(=O)CCC(=O)N1CCCC(C(=O)c2ccc3c4c(cccc24)CC3)C1 (centres unmarked) | 2.05%
27 | COc1cc(C2NC(=O)NC(C)=C2[N+](=O)[O-])cc(OC)c1OC (centres unmarked) | 9.03%
28 | COc1ccccc1CNC1CCN(Cc2ccccc2)CC1 | -3.89%
29 | O=C(NCCCN1CCOCC1)c1onc(CSc2ccccc2)c1C(=O)NCCCN1CCOCC1 | 4.97%
30 | COc1ccc(CNC(=O)c2oc3ccc(S(=O)(=O)N4CCOCC4)cc3c2C)cc1 | 7.71%
31 | CCOc1ccc(CN(C)CCc2ccccn2)cc1.O=C(O)C(=O)O | -77.8%
32 | CCN1C(=O)/C(=C2/C=Cc3cc(C)ccc3N2CC)N(C)C1=S | -54.8%
33 | COc1ccc(CCn2c(=N)c(S(=O)(=O)c3ccc(Cl)cc3)cc3c(=O)n4ccccc4nc32)cc1 | 20.5%
34 | O=C(/C=C/c1ccc2ccccc2n1)N1CCN(S(=O)(=O)c2ccc(F)cc2)CC1 | -52.4%
35 | Cc1nn2c(N3CCCC3)cc(C(C)C)nc2c1-c1ccccc1 | 3.92%
36 | c1ccc2c(CN3CCOCC3)c[nH]c2c1 | 15.1%
37 | CC(C)n1c(-c2ccco2)csc1=Nc1cccnc1 | -10.3%
38 | COc1cc(C(=O)NNC(=O)CSc2nnc3ccccn23)cc(OC)c1OC | 15.4%
39 | Cc1ccc(NC(=O)C(OC(=O)c2ccc(NC(N)=O)cc2)c2ccccc2)cc1Cl (centres unmarked) | -3.17%
40 | O=C(COC(=O)c1ccc(S(=O)(=O)N2CCOCC2)cc1)NC1CCCCCCC1 | 12.2%
41 | O=S(=O)(NCc1cccs1)c1ccc(Br)s1 | 2.07%
42 | COc1ccc(CN2CCCC(CO)(Cc3cccc(Cl)c3)C2)cc1OC (centres unmarked) | -63.2%
43 | Cc1cc2cc3c(cc2nc1SCc1ccccn1)OCCO3 | 5.43%
44 | Cc1ccc(/C=N/NC(=O)Cn2cnc3ccccc32)cc1 | 14.4%

— paper PMC4336329 (PLoS ONE, 2015)
